This is a sample that favours compounds with a hit; in the whole collection about 21% have one here.
Pf growth 96h: P. falciparum growth inhibition at 96 hours. P. falciparum luciferase reporter growth, 96 h. hit rate 6.9% among 320,000. Potency, µM (titrated, usually from 28.7 µM), inactives show at the top dose activity change, negative = inhibition, usual class: inhibitors. AID 504834; further: potency means the concentration at half of the fitted maximal effect; on the % scale 0 is the no-effect control and ±100 the full control effect
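Luminescence readout: decreased luciferase signal marks inhibited growth of reporter-expressing P. falciparum in infected red cells (2% hematocrit, 0.05% parasitemia final), exposed to compound two generations (96 h, 37 C, 5% CO2).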
HCV inhibitor: HCV inhibition | hit rate 3.4% among 340,000 | Potency, µM (titrated, usually from 41.8 µM), for the others: at the top dose activity change, negative = inhibition, hits mostly inhibitors | AID 651820 | Huh7.5.1 HCVcc-Cre infection, luciferase reporter, 44 h; further: potency means the concentration at half of the fitted maximal effect; on the % scale 0 is the no-effect control and ±100 the full control effect
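Infectious HCV cell culture screen: compound-treated cells (1,000/well, pre-plated 4 h) are infected with HCVcc-Cre at roughly 0.5 moi and grown 44 h. Infection is quantified by luciferase signal after 15 min substrate incubation at room temperature.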
AMA1-RON2 inh: AMA1-RON2 (P. falciparum) interaction inhibition; Potency, µM (series often up to 58.2 µM), without a hit: top-dose activity change, negative = inhibition, most hits filed as inhibitors; AlphaScreen AMA1-biotinylated RON2 peptide binding; AID 720542; hit rate 0.2% among 360,000;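 further: potency means the concentration at half of the fitted maximal effect; 0% = vehicle wells and -100% = peptide control; nearly all actives have a fitted effect of over 45% in size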
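AMA1 (3D7) with his tag at 25 nM final met compounds first, then biotinylated RON2 peptide at 25 nM; detection used donor plus acceptor beads, 10 µg/mL apiece, read by AlphaScreen after 30 min at room temperature.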
Shiga inhibitor: inhibitors of Shiga toxin in Vero cells | Vero cells, Shiga toxin protein synthesis inhibition reporter | inhibition, % at 38.7 µM | AID 2315 | hit rate 9.2% among 290,000; in the data active means inhibition mostly above about 28%, no sharp cut-off; inactive means mostly below about 43%; further: 0% is about no effect
Cycloheximide cs: counter-screen for Shiga toxin inhibitors: cycloheximide protein synthesis inhibition; cell reporter, cycloheximide protein synthesis inhibition counterscreen; max response, %; hit rate 12% among 300,000; AID 2314; in the data active means max response mostly above about 13%, no sharp cut-off; inactive means mostly below about 14%; further: read at 38.3 µM for the half of the compounds with a filed dose; 0% is about no effect
Pf growth 48h: P. falciparum growth inhibition at 48 hours (one generation) | P. falciparum luciferase growth in erythrocytes, 48 h | Potency, µM (titrated, usually from 28.7 µM), inactives show at the highest dose activity change, negative = inhibition, actives largely listed as inhibitors | hit rate 5.9% among 310,000; further: potency means the concentration at half of the fitted maximal effect; on the % scale 0 is the no-effect control and ±100 the full control effect
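Cell-based growth assay: transgenic P. falciparum expressing firefly luciferase, cultured in red cells within RPMI 1640 containing 0.5% w/v Albumax, 24 mM bicarbonate and gentamycin. A drop in luciferase activity indicates inhibition.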
Starred values were filed as active, the others as inactive; ? = inconclusive; nt = not tested or not shown; [ ] = another dose, or the depositor's remark. Unless noted, the call rests on the fitted dose curve; in most records, active means well fitted curve in the direction sought with a large enough effect; inconclusive means small, poorly fitted or top-dose-only effect, or another doubt; inactive means no such curve, though single readings can be large; an effect the other way counts as inactive or inconclusive.

SMILES	Pf growth 96h	HCV inhibitor	AMA1-RON2 inh	Shiga inhibitor	Cycloheximide cs	Pf growth 48h
O=C(/C=C/[C@H]1O[C@@H](n2ccc(=O)[nH]c2=O)[C@H](O)[C@@H]1O)NCCN1CCOCC1	nt	nt	7%	nt	nt	nt
COc1cc2nc(N3CCN(C(=O)[C@@H]4COc5ccccc5O4)CC3)nc(N)c2cc1OC	13µM*	nt	nt	nt	nt	15µM*
COc1ccc(F)cc1C(=O)C1CCCN(C(=O)c2cccc(N(C)C)c2)C1 (centres undefined)	?	-27%	-1%	26	1	5.9µM*
O=C(O)CCSC(=S)N1CCOCC1	26%	10%	-12%	-10	-1	23%
COc1cccc2sc(Nc3nc(-c4ccncc4)cs3)nc12	-29%	?	1%	25	11	?
Cc1nc(Cl)c(Cl)n1CCOc1ccccc1	?	12%	-21%	-1	6	8.3µM*
Cc1ccc(-c2cc3cccc[n+]3cc2-c2ccc(C)cc2)cc1	?	?	3%	17	1	0.41µM*
COc1ccc(NC(=O)c2cc(C3CCCCN3S(=O)(=O)Cc3ccccc3)on2)cn1 (centres undefined)	nt	nt	-8%	nt	nt	nt
O=S(=O)(Nc1ncccn1)c1ccc(NC(=S)N2CCN(Cc3ccc(F)cc3Cl)CC2)cc1	?	16%	29%	14	-4	-21%
CC(C)[C@H](NC(=O)c1c(F)cccc1F)C(=O)OCC(=O)NNC(=O)c1ccccc1	nt	nt	59%	nt	nt	nt
Cc1cccc(/C=N/N2CCN(c3ccccc3)CC2)c1	19%	7%	?	73*	42*	101%
CC1(C)OC(c2ccccc2)=C/C(=C/C=Nc2ccccc2)O1	?	?	0%	35*	16*	?
COc1ccc(-n2c(N3CCN(C)CC3)nc3sc4c(c3c2=O)CCCCC4)cc1	8%[5.75 µM]	13µM*	-1%	27	16	-24%
COc1ccc(/C(C)=N/Nc2ccc(C(=O)O)cc2)c(OC)c1	200%	33%	-20%	53*	61*	191%
Cc1cccc(COCC(Cc2ccccc2)N2CCN(C(=O)c3ccc(Cl)c(Cl)c3)CCC2=O)c1 (centres undefined)	?	?	-6%	-10	-4	?
O=C(Nc1ccccc1)Nc1ccc(NC(=O)c2ccccc2O)cc1	-1%	-14%	-11%	23	12	0%
Cc1ccc(NC(=O)COC(=O)/C(=C/c2cccs2)c2cccs2)cc1S(=O)(=O)N(C)C	5%	?	-26%	89*	31*	40%
CSc1nsc2nc(=O)c(/C=C3\C=Nc4ccccc43)c(N)n12	37%	17%	-5%	36	10	7%
CCN(CC(=O)Nc1ccc(OC)c(Cl)c1)CC(=O)NC(C)C	?	2%	-2%	-8	2	-4%
Cc1nnc(NC(=O)c2ccc(S(=O)(=O)N3CCc4ccccc4C3)cc2)o1	-27%	9%	86%	-9	-3	-8%
Cc1ccc(-n2ncc(C(=O)Nc3cc(Cl)ccc3Cl)c2C2CCNCC2)cc1	32%	13µM*	-23%	-14	-5	?
CCCN1CCC(NC23CC4CC(CC(C4)C2)C3)CC1	?	nt	nt	-10	-1	-26%
CC1CN=C(Nc2ccc(F)cc2)S1 (centres undefined)	13%	5%	-4%	-1	-1	4%
CCN(CC)CCNC(=S)NC(=O)c1cn(-c2ccccc2)nc1-c1ccc(OC)cc1	-6%	22µM*	20%	-17	-1	?
COCCNC(=O)[C@H]1N2C(=O)c3ccccc3C2SC1(C)C (some centres undefined)	-1%	10%	11%	-6	-3	nt
SMILES	Pf growth 96h	HCV inhibitor	AMA1-RON2 inh	Shiga inhibitor	Cycloheximide cs	Pf growth 48h
O=C(Nc1cccc(NC(=O)c2cccnc2)c1)c1ccccc1	19%	8%	15%	18	-2	19%
COc1ccc(C2=CC(c3ccc(Cl)cc3)n3cnnc3N2)cc1OC (centres undefined)	nt	-4%	50%	12	9	10µM*
CCOC(=O)c1ccc(NC(=O)COc2ccccc2CNCCO)cc1	?	-16%	31%	-12	5	?
COc1cc(OC)cc(-c2cc3nc(C)cc(N4CCN(C(=O)c5ccco5)CC4)n3n2)c1	1.9µM*	nt	nt	-20	-4	nt
CCOC(=O)c1ccc(NS(C)(=O)=O)cc1	?	12%	1%	-12	-4	nt
CCN(CC)S(=O)(=O)c1ccc(/C=C/C(=O)O)cc1	3%	29%	-2%	18	-3	16%
COc1ccc([N+](=O)[O-])cc1NC1C2CC3CC(C2)CC1C3 (centres undefined)	0.52µM*	-14%	-2%	28	-2	8%
O=C(CCSc1ccccc1)Nc1ncccn1	-13%	0%	4%	5	30*	27%
COC(=O)c1sccc1NC(=O)NC1CCCCC1	-7%	-16%	-2%	31	47*	74%
Cc1nc(NC(=O)c2oc3ccccc3c2C)sc1C(=O)N(C)C	-25%	-22%	-1%	52*	40*	274%
CCC(=O)c1ccc2c(c1)OCCO2	16%	11%	-9%	33	13*	19%
CCOC(=O)C1(Cc2ccccc2C)CCCN(Cc2cn(C)nc2C)C1 (centres undefined)	19%	11%	-6%	-5	1	6%
CC12COC3(P(=O)(c4ccccc4)c4ccccc4)CC1CCC23CP(=O)(c1ccccc1)c1ccccc1 (centres undefined)	0.93µM*	15%	-18%	21	0	1.2µM*
CC1(C)[C@H](C(=O)O[C@H](C#N)c2cccc(Oc3ccccc3)c2)[C@@H]1C=C(Br)Br	nt	nt	nt	-13	1	nt
CCOc1ccc(CCNC(=O)CN2C(=O)NC3(CCCCC3)C2=O)cc1OCC	50%	8%	2%	nt	nt	-6%
CN(C1CCCCC1)S(=O)(=O)c1ccc(NC(=O)C2CCCCC2)cc1	nt	14µM*	0%	-8	4	-18%
Cc1ccccc1OCc1nc2ccccc2c(=O)n1N	46%	10%	-5%	41	31*	nt
CC(=O)Nc1ccc(S(=O)(=O)N2CCC(C(=O)N[C@@H](C)C(=O)NC3CCCC3)CC2)cc1	1%	0%	0%	-3	12	33%
CCCNc1nc(C)nc2c1cnn2CCc1ccccc1	-27%	?	-16%	48	19*	nt
CCn1c(COc2ccccc2C(N)=O)nc2ccccc21	nt	-1%	10%	4	-3	-2%
CC1CCc2c(sc3ncnc(SCC(=O)N(C)C4CCS(=O)(=O)C4)c23)C1 (centres undefined)	nt	-14%	3%	nt	nt	nt
COc1ccc(CNC(=O)COC(=O)c2n[nH]c3ccccc23)cc1OC	?	10µM*	23%	-8	1	?
Cc1ccccc1Cn1ccc(NC(=O)CCSc2nc(-c3ccco3)cc(C(F)(F)F)n2)n1	nt	3.2µM*	0%	1	-1	-24%
Cn1cc(Br)c(C(=O)N/N=C/c2cc3c(cc2Cl)OCO3)n1	99%	-21%	-7%	55	24*	72%

Screening data deposited in PubChem by National Center for Advancing Translational Sciences (NCATS).
